Laboratory results from PubChem BioAssay (NCI).
This is part of a sample that, as a whole, favours compounds with a hit. Of some 83,000 tested, about 20% had one in any assay.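 How to read the values: 0–100, growth inhibition (40 = 60% inhibited); 0, no net growth; -100 to 0, cell death (-40 = 40% of starting cells died; -100 = all dead).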 Values without a mark were called inactive. Active and inactive are the calls of the source. Rule for the calls: active = growth percent below 10; inactive = the rest.

These molecules were tested on HL-60(TB) leukemia (assay: NCI-60 one-dose screen, 48 h (100 = growth as untreated, 0 = no growth, -100 = all killed)). Conditions: 10 µM unless noted.
For `CC1(O)OC(COc2ccc(Cl)cc2)COC1O` (stereo unspecified), the growth was 105%.
Work on `Cc1cc(Cc2cc(C)c(O)c(C)c2)cc(C)c1O` yielded a growth of 15.6%.
`COc1ccccc1[C@H]1c2[nH]c3ccccc3c2C[C@H]2C(=O)N(CCCCCCC(=O)NO)CC(=O)N12` was tested, and the growth was 1.91% (active).
With `NNc1ccc(Cl)cc1Cl` the growth was 8.29% (active).
For `N#CC1=C(N)Oc2nc[nH]c(=O)c2C1c1cccs1` (stereo unspecified), the growth was 98.8%.
`C[C@H]1[C@H](C)CC[C@]2(C(=O)N3CCN(C)CC3)CC[C@]3(C)C(=CC[C@@H]4[C@@]5(C)C/C(=C/c6cccnc6)C(=O)C(C)(C)[C@@H]5CC[C@]43C)[C@H]12` was tested, and the growth was -54.4% (active).
Work on `CN1CCN(CCCNc2nccc(-c3c(-c4ccc(F)c(O)c4)nc4sccn34)n2)S1(=O)=O` yielded a growth of 78.3%.
Molecule `COc1ccc2nc3cc(Cl)ccc3c(Nc3ccc(O)cc3)c2c1` has a growth of 44.2%.
Work on `C=C(C[n+]1ccccc1)[C@@H]1CC[C@]2(C(=O)OC)CC[C@]3(C)[C@H](CC[C@@H]4[C@@]5(C)CC[C@H](O)C(C)(C)[C@@H]5CC[C@]43C)[C@@H]12` yielded a growth of 93.5%.
For `C=CCC(OC(C)=O)c1ccc(OC)c(OC)c1` (stereo unspecified), the growth was 116%.
With `CN1CCN(Cc2ccc(NC(=O)c3cncc(C#Cc4cnccc4C#N)c3)cc2C(F)(F)F)CC1` the growth was 24.7%.
For `C=C1c2c(C)nn(-c3ccc(N)cc3)c2N(C)C23CC1C1(C)c4c(C)nn(-c5ccc(N)cc5)c4N(C)C(C)(CC12)C3` (stereo unspecified), the growth was 55.7%.
With `COc1cc2c(=O)n(CCCn3ccnc3)c3c4cc5c(cc4ccc3c2cc1OC)OCO5` the growth was -15.2% (active).
For `O=C(CNC1CCCCC1)Nc1ccc(-c2nc3ccccc3s2)cc1`, the growth was 66.8%.
For `COc1ccc(NC(=O)c2ccccc2-c2ccccc2)c(C(N)=O)c1`, the growth was -17.9% (active).
For `COc1ccc(N=Nc2ccc(O)c(=O)cc2)cc1`, the growth was -33.2% (active).
`O=C1Nc2ccc(Br)cc2/C1=N\N=C/c1cn(Cc2ccccc2)c2ccccc12` gave a growth of 84.4%.
Work on `CCN1CCN(c2nc3ccccc3c3c(=O)c4ccccc4sc23)CC1` yielded a growth of 76.4%.
Work on `Cc1c(C(=O)Nc2nc(-c3ccccc3)cs2)nnn1-c1cccc2ccccc12` yielded a growth of 54.4% [50 µM].
For `O=C(c1ccccc1)C(c1ccccc1)N1CCOCC1` (stereo unspecified), the growth was 94.4%.
Work on `ClC1=C(Cl)C(=C2C(Cl)=C(Cl)C(Cl)=C2Cl)C(Cl)=C1Cl` yielded a growth of 77.7%.
`CCCCCC1CCCCN1C(=O)OCC` (stereo unspecified) was tested, and the growth was 77.5%.
With `CCc1ccc(CCN2C(=O)c3ccccc3C2=O)nc1` the growth was 120%.
With `O=C1Nc2c(ccc(Cl)c2Cl)/C1=C\c1ccc(C(F)(F)F)cc1` the growth was 51.8%.
Molecule `N#CSCc1ccc(CSC#N)c(Cl)c1` has a growth of 23%.
`COc1ccc(/C=C\c2cc(OC)c(OC)c(OC)c2)cc1OC(=O)c1cccc(Cn2cc(CCOC(=O)c3cccc(Cn4nnc5c4C(=O)c4ccccc4C5=O)c3)nn2)c1` was tested, and the growth was -21.9% (active).
